In the library only some 27% were active in any assay of this set; here they are far more common.
sEH inhibitor = blocks human soluble epoxide hydrolase activity; P34913; recombinant human sEH enzymatic activity assay; inhibition, % at 2 µM; 0.34% of 91,000 active; in the data active = inhibition above about 80%
sEH activator = activators of human soluble epoxide hydrolase. activation, % at 2 µM. purified human sEH enzymatic activity, activator screen. 0.04% of 91,000 active; in the data active = activation above about 37%
CYP2C19 inh = inhibitors of human CYP2C19; CYP2C19 Supersomes, luciferin-H EGE luminescence, 30 min; 21% of 96,000 active; AID 778; P33261; inhibition, % at 5 µM;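 active = CYP2C19 inhibition above a set limit at 5 µM in the primary screen, cut at about 50% in these data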;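 note: plate controls were negative control wells for no effect and 2.5 mM tranylcypromine positive control for full effect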
CYP2C19 activ = activators of human cytochrome P450 2C19; AID 1025; P33261; 96,000 tested, under 10 active; activation factor at 5 µM; recombinant CYP2C19, luciferin-H EGE luminescence; hits give high values; 0 = fully inhibited enzyme, 1 = untreated enzyme;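 active = activation factor of at least 2 at 5 µM in the primary screen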;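 note: 0 = wells with 2.5 mM tranylcypromine and 1 = vehicle-only wells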
CYP2C9 activ = increases human cytochrome P450 2C9 activity | P11712 | recombinant CYP2C9, luciferin-H conversion, luminescence; hits give high values; factor 1 = untreated enzyme, 0 = blocked | activation factor at 5 µM | 1.4% of 96,000 active | AID 1024;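 active = activation factor of 2 or more for CYP2C9 at a 5 µM dose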;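 note: 0 = sulfaphenazole-blocked wells and 1 = vehicle-only wells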
Target sequence (P11712 whole entry, looked up): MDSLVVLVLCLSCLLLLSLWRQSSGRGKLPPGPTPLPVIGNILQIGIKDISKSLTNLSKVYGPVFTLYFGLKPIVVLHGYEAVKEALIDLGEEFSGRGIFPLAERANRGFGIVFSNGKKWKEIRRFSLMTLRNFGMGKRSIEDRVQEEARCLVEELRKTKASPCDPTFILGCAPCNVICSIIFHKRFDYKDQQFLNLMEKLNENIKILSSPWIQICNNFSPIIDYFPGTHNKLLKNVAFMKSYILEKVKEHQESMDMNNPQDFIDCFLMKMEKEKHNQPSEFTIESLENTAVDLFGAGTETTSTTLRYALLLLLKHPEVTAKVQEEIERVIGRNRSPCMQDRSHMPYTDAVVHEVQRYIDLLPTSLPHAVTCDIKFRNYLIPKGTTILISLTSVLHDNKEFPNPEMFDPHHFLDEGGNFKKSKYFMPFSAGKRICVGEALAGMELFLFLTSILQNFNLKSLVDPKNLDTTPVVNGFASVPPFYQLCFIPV
CYP2C9 inh = human CYP2C9 inhibition | 20% of 96,000 active | P11712 | CYP2C9 Supersomes, luciferin-H conversion, luminescence | inhibition, % at 5 µM;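 active = blocking of liver enzyme CYP2C9 beyond about 50% at 5 µM, limit read from the data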
Numbers without * were called inactive.

`C=C1C(C(=O)N2CCOCC2)C1C(=O)N1CCOCC1` (centres undefined) gave sEH inhibitor -18, sEH activator 17, CYP2C19 inh -2, CYP2C19 activ 1, CYP2C9 activ 1 and CYP2C9 inh 4.
For CCCc1ccc(Oc2cn[nH]c2-c2ccc(O)cc2O)cc1 the results were sEH inhibitor -8, sEH activator 9, CYP2C19 inh 96*, CYP2C19 activ 0, CYP2C9 activ 0.1 and CYP2C9 inh 89*.
`O=C(NC(Nc1nc2ccccc2s1)(C(F)(F)F)C(F)(F)F)c1ccccc1` gave sEH inhibitor -24, sEH activator 26, CYP2C19 inh 76*, CYP2C19 activ 0.2, CYP2C9 activ 0.1 and CYP2C9 inh 92*.
N#C/C(=C/c1ccc(N2CCOCC2)o1)c1nc2ccccc2[nH]1 was read as sEH inhibitor 20 and sEH activator -17.
`O=c1ccc(Oc2nc(N3CCOCC3)nc(N3CCOCC3)n2)n[nH]1` gave sEH inhibitor -18, sEH activator 23, CYP2C19 inh 17, CYP2C19 activ 0.8, CYP2C9 activ 1 and CYP2C9 inh -3.
Screening Cc1ccc2c(c1)N(CC(=O)NC1CCC(C)CC1)C(=O)CO2 (centres undefined) returned sEH inhibitor 11, sEH activator -12, CYP2C19 inh 62*, CYP2C19 activ 0.4, CYP2C9 activ 1.1 and CYP2C9 inh -6.
`Cc1ccc2nc(SCC(=O)c3ccc4c(c3)OCO4)[nH]c2c1` gave sEH inhibitor 1, sEH activator 1, CYP2C19 inh 41, CYP2C19 activ 0.6, CYP2C9 activ 0.3 and CYP2C9 inh 69*.
Screening COCC(COCCCNC(=O)Nc1ccc(Br)cc1)OC (centres undefined) returned CYP2C19 inh 36, CYP2C19 activ 0.6, CYP2C9 activ 0.8 and CYP2C9 inh 22.
`COc1ccc2c(C)cc(SCC#N)nc2c1` gave sEH inhibitor -4, sEH activator 3, CYP2C19 inh 46, CYP2C19 activ 0.5, CYP2C9 activ 1.6 and CYP2C9 inh -57.
`NC1=NC(c2ccc(Cl)cc2)n2c(nc3ccccc32)N1` (centres undefined) gave sEH inhibitor 8, sEH activator -6, CYP2C19 inh 88*, CYP2C19 activ 0.1, CYP2C9 activ 0.9 and CYP2C9 inh 10.
Screening Cc1c(CN(C)C)c2c(n1Cc1ccccc1)C(=O)c1ccc(Br)cc1-2 returned sEH inhibitor -26, sEH activator 24, CYP2C19 inh 79*, CYP2C19 activ 0.2, CYP2C9 activ 0.4 and CYP2C9 inh 63*.
O=C(NCc1ccccn1)C1COc2ccccc2O1 (centres undefined) was read as CYP2C19 inh 77*, CYP2C19 activ 0.2, CYP2C9 activ 1 and CYP2C9 inh -1.
For CCOC(=O)c1sc2cccc(Cl)c2c1N the results were sEH inhibitor 4 and sEH activator -3.
Screening Fc1ccc(CSc2nc3ccccc3[nH]2)cc1 returned sEH inhibitor 3, sEH activator 0, CYP2C19 inh 93*, CYP2C19 activ 0.1, CYP2C9 activ 0.4 and CYP2C9 inh 56*.
Screening Cc1cc(NC(=O)COc2cccc(C)c2C)no1 returned sEH inhibitor -1, sEH activator 1, CYP2C19 inh 20, CYP2C19 activ 0.8, CYP2C9 activ 0.7 and CYP2C9 inh 27.
`CCOc1ccc(NC(=O)Cn2nnc(-c3ccccc3NC(=O)CC)n2)cc1` gave sEH inhibitor 27, sEH activator -28, CYP2C19 inh 100*, CYP2C19 activ 0, CYP2C9 activ 0.1 and CYP2C9 inh 89*.
CCOC(=O)c1sc2nc(CC(=O)OC)nc(NCCN(CC)CC)c2c1C was read as sEH inhibitor 2, sEH activator -2, CYP2C19 inh -9, CYP2C19 activ 1.1, CYP2C9 activ 1 and CYP2C9 inh 0.
Screening CCCc1cc(=O)[nH]c(Nc2ccc(OC)c(Cl)c2)n1 returned sEH inhibitor 4, sEH activator -6, CYP2C19 inh 13, CYP2C19 activ 0.9, CYP2C9 activ 0.3 and CYP2C9 inh 72*.
O=C(Nc1ccccc1-c1nnc(SCc2ccc(Cl)cc2)o1)c1ccccc1 was read as sEH inhibitor -2, sEH activator 3, CYP2C19 inh -3, CYP2C19 activ 1, CYP2C9 activ 0.3 and CYP2C9 inh 70*.
CC(C)(C)c1ccc(-c2nnc3sc(-c4ccncc4)nn23)cc1 was read as sEH inhibitor 10, sEH activator -7, CYP2C19 inh 58*, CYP2C19 activ 0.4, CYP2C9 activ 0.5 and CYP2C9 inh 53*.
COc1ccc2c(c1)C(=NO)c1cc(OC)ccc1-2 was read as CYP2C19 inh 5, CYP2C19 activ 0.9, CYP2C9 activ 0 and CYP2C9 inh 96*.
Screening O=C1c2ccccc2C(O)(Cc2ccccc2)N1c1ccc2c(c1)OCO2 (centres undefined) returned CYP2C19 inh 87*, CYP2C19 activ 0.1, CYP2C9 activ 0.1 and CYP2C9 inh 90*.
N#Cc1cc2c(nc1SCc1cccnc1)CCCCC2 was read as sEH inhibitor -5, sEH activator 8, CYP2C19 inh 80*, CYP2C19 activ 0.2, CYP2C9 activ 0.5 and CYP2C9 inh 50.
Screening CCn1c(CSc2nc3ccccc3n2C)nc2ccccc21 returned CYP2C19 inh 86*, CYP2C19 activ 0.1, CYP2C9 activ 0.6 and CYP2C9 inh 38.
For CCCCCCN1N=C(C)C(C(=O)c2ccc(Cl)cc2)C1=O (centres undefined) the results were sEH inhibitor 16, sEH activator -16, CYP2C19 inh 1, CYP2C19 activ 1, CYP2C9 activ 0.4 and CYP2C9 inh 60*.
`CCC(CO)n1cnnc1-c1ccncc1` (centres undefined) gave sEH inhibitor 4, sEH activator -3, CYP2C19 inh -14, CYP2C19 activ 1.1, CYP2C9 activ 0.8 and CYP2C9 inh 16.
`CCOCCCN1C(=O)C(O)=C(C(C)=O)C1c1cccs1` (centres undefined) gave sEH inhibitor 12 and sEH activator -9.
For CCOC(=O)Cc1nc2ccccc2[nH]1 the results were sEH inhibitor 0, sEH activator 1, CYP2C19 inh 11, CYP2C19 activ 0.9, CYP2C9 activ 1.1 and CYP2C9 inh -13.
For CCOC(=O)C1=C(c2ccccc2)OC(N)=C(C#N)C1C1CCCCC1 (centres undefined) the results were sEH inhibitor 2, sEH activator -3, CYP2C19 inh 18, CYP2C19 activ 0.8, CYP2C9 activ 0.6 and CYP2C9 inh 37.
Screening O=C(c1ccccc1NS(=O)(=O)c1cccc([N+](=O)[O-])c1)N1CCOCC1 returned sEH inhibitor -1, sEH activator 3, CYP2C19 inh -1, CYP2C19 activ 1, CYP2C9 activ 1 and CYP2C9 inh 1.
